# Reference: PubChem BioAssay (NCATS)
# Records with an inconclusive call do not appear. The source made the active and inactive calls. Calls follow the shape of the full dose curve.
# Test: S16 Schwann cell PMP22 intronic element beta-lactamase assay (AID 624044); also: nearly all actives have a fitted effect of over 15% in size;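 as to ratio activity, negative = inhibition: 0% = DMSO and -100% = potassium clavulanate positive control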
# Details: S16 rat Schwann cells, PMP22 element beta-lactamase FRET, 24 h; series mostly up to 38.3 µM; ratio activity, negative = inhibition: at the top concentration
# Outline: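 Beta-lactamase reporter under a PMP22 intronic regulatory element in stable S16 rat Schwann cells; 24 h compound exposure. 460 nm blue signal normalized between DMSO (0%) and potassium clavulanate, with 535 nm FRET tracking viability; curves classed by r2 and response.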
# Potency is read from the fitted curve at half-maximal effect.
Structure (SMILES),"ratio activity, negative = inhibition",Potency
CC(C)(S)[C@@H](N)C(=O)O,1.83% (inactive),
O=C(O)c1cn(-c2ccc(F)cc2)c2cc(N3CCNCC3)c(F)cc2c1=O,1% (inactive),
CC(C)c1ccc2oc3nc(N)c(C(=O)O)cc3c(=O)c2c1,4.63% (inactive),
C[C@H](Cn1cnc2c(N)ncnc21)OCP(=O)(O)O,-9.97% (inactive),
O=c1oc2cc(O)ccc2s1,-0.257% (inactive),
CC1=C(C)C(=O)C(C(CCCCCC(=O)O)c2ccccc2)=C(C)C1=O (stereo unspecified),9.96% (inactive),
O=C(OC1C[C@H]2CC[C@@H](C1)[N+]21CCCC1)C(O)(c1ccccc1)c1ccccc1 (stereo partly specified),-0.887% (inactive),
CCC[C@@H]1C[C@@H](C(=O)N[C@@H]([C@H]2O[C@H](SC)[C@H](O)[C@@H](O)[C@H]2O)[C@@H](C)O)N(C)C1,1.42% (inactive),
CCN(CCO)CCCC(C)Nc1ccnc2cc(Cl)ccc12 (stereo unspecified),-12.6% (inactive),
Cc1c(OCC(F)(F)F)ccnc1CS(=O)c1nc2ccccc2[nH]1 (stereo unspecified),0.0171% (inactive),
CN(c1nccc(=O)[nH]1)C1CCN(c2nc3ccccc3n2Cc2ccc(F)cc2)CC1,0.824% (inactive),
CCOc1cc(CC(=O)N[C@@H](CC(C)C)c2ccccc2N2CCCCC2)ccc1C(=O)O,-4.9% [at 17.1 µM] (inactive),
CCCCCCCCOc1ccccc1C(=O)Nc1ccc(C(=O)OCC[N+](C)(CC)CC)cc1,-2.98% (inactive),
C[Se]CCC(N)C(=O)O (stereo unspecified),4.04% (inactive),
CCOC(=O)c1c(C)n(C)c2ccc(O)cc12,-5.02% (inactive),
CC[C@]1(O)C[C@H]2CN(CCc3c([nH]c4ccccc34)[C@@](C(=O)OC)(c3cc4c(cc3OC)N(C=O)[C@H]3[C@@](O)(C(=O)OC)[C@H](OC(C)=O)[C@]5(CC)C=CCN6CC[C@]43[C@@H]65)C2)C1,,282 nM (active)
